Most compounds without a hit are left out; they make up all but 5.9% or so of the library.
RORg inh: ROR gamma (mouse) transcription inhibition; 310,000 compounds, 5.4% hits; AID 2551; Drosophila S2 Gal4-RORgamma UAS-luciferase reporter, 20 h; Potency, µM (doses to about 53.6 µM), most hits filed as inhibitors; note: nearly all actives have a fitted effect of over 60% in size
Target sequence (P51450 whole entry, looked up, the tested form may be a part): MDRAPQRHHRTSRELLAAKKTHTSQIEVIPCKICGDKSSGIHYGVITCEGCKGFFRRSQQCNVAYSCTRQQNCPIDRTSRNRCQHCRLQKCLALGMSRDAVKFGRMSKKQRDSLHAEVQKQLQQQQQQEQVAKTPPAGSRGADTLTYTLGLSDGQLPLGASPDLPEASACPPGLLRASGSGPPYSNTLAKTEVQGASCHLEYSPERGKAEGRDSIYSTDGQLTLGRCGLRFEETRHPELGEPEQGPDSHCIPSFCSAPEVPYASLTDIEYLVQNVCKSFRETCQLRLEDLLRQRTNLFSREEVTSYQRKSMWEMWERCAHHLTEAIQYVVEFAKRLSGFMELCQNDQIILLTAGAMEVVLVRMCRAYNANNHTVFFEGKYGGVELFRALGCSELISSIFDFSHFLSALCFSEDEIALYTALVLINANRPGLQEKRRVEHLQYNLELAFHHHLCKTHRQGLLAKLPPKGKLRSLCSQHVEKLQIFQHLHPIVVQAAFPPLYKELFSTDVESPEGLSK
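Using a luciferase readout, inhibitors were identified by reduced reporter activity in Drosophila cells coexpressing a copper-inducible Gal4–ROR gamma fusion and UAS-driven Photinus luciferase, incubated 20 hr after 700 uM copper sulfate.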
TrxR1 inh: rat TrxR1 inhibition | Potency, µM (doses to about 114 µM), actives largely listed as inhibitors | 390,000 compounds, 1% hits | recombinant rTrxR1, NADPH fluorescence consumption, selenite substrate | O89049; note: nearly all actives have a fitted effect of over 65% in size
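Rat TrxR1 (90 nM in the dispensed reagent) was pre-reduced with 400 uM NADPH for 5 min at room temperature, then incubated with compound for 15 min. After 400 uM selenite was added, NADPH fluorescence (Ex 340/Em 450 nm) was followed for 8 min.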
TrxR1 substrate: is turned over as a substrate by rat TrxR1; Potency, µM (highest dose often 114 µM); purified TrxR1 substrate turnover, NADPH consumption readout; O89049; AID 588456; 390,000 compounds, 0.01% hits; note: nearly all actives have a fitted effect of over 50% in size
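Rat TrxR1, dispensed at 90 nM, was prereduced with 400 uM NADPH (final) for 5 min at ~22 deg C, then incubated with compound 15 min before 400 uM selenite. A first-read NADPH fluorescence drop versus no-compound background flagged substrates.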
VP16 counter: counter-screen for ROR gamma inhibitors: Gal4-VP16 reporter | Drosophila S2 Gal4-VP16 UAS-luciferase, luminescence, 20 h | Potency, µM (series often up to 53.6 µM), actives largely listed as inhibitors | 310,000 compounds, 3.5% hits | AID 2546;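 note: Gal4-VP16 expression switched on by copper sulfate through the metallothionein promoter; nearly all actives have a fitted effect of over 50% in size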
Coupling enz: counter-screen for Giardia aldolase inhibitors: coupling enzyme system; coupling enzyme system counterscreen, AmpLite Red fluorescence; activity change, negative = inhibition, % at 58.2 µM, hits read low; 290,000 compounds, 0.67% hits; AID 2472; in the data active = activity change below about -30%
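Compounds tested against the coupling enzymes alone at 57.5 uM final; readout was AmpLite Red fluorescence (525/598 nm) after 20 min at RT.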
GALK inh: inhibitors of human galactokinase | P51570 | Purified GALK, Kinase-Glo residual ATP luminescence | Potency, µM (top dose mostly 57.5 µM), most hits filed as inhibitors | 270,000 compounds, 0.007% hits | AID 1868
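Kinase-Glo Plus luminescence measured ATP left after a 1 h room-temperature reaction. The reaction used 5 nM GALK, 100 uM galactose and 35 uM ATP at pH 8.0 (20 mM HEPES, 5 mM MgCl2, 60 mM NaCl, 1 mM DTT, 0.01% BSA).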
A number is an active result; – = inactive; ? = inconclusive; · = not tested or not shown; [ ] = dose if it differs, or a comment. Unless noted, calls come from the whole dose curve; as a rule, active = well fitted curve in the direction sought with a large enough effect; inconclusive = small, poorly fitted or top-dose-only effect, or another doubt; inactive = no such curve, though single readings can be large; an effect the other way counts as inactive or inconclusive.

SMILES	RORg inh	TrxR1 inh	TrxR1 substrate	VP16 counter	Coupling enz	GALK inh
CC(=O)NC(Cc1c[nH]c2ccccc12)C(=O)NCc1ccc2c(c1)OCO2 (stereo not drawn)	–	–	–	–	–	–
CCc1ccc(S(=O)(=O)NC(=S)NC2CCCCC2)cc1	3.5µM	6.3µM	–	5.6µM	–	–
[N-]=C=C1C(=O)NC(=O)C([n+]2ccc(-c3ccncc3)cc2)C1c1ccccc1C(F)(F)F (stereo not drawn)	–	–	–	–	-65	·
CCCCCCNC(=O)CC(c1ccccc1)c1cc(Br)ccc1O (stereo not drawn)	2.82µM	–	–	10µM	–	–
Cc1ccc(-c2noc(CN(C3CCCCC3)S(=O)(=O)c3ccc(Cl)cc3)n2)cc1	·	–	–	·	·	·
COc1ccccc1C1OCC(C)([N+](=O)[O-])CO1 (stereo not drawn)	·	–	–	·	·	·
Cc1nc(C)c(C(=O)NNS(=O)(=O)c2ccc3ccccc3c2)s1	?	–	–	1µM	–	–
Cc1ccccc1NC(=O)COC(=O)CC1CCCC1	·	–	–	·	·	·
O=C(NCc1ccccc1F)C(c1ccccc1)c1ccccc1	–	–	–	–	–	–
Cc1nc(NC(=S)NC(=O)c2ccccc2)sc1C	1.3µM	–	–	?	–	–
N#Cc1nc(COc2ccccc2)oc1NCCCn1ccnc1	–	–	–	–	–	–
CC(C)(C)c1ccc(C(=O)Nc2cccc3c(=O)[nH][nH]c(=O)c23)cc1	?	–	–	3.5µM	–	–
COCCCNC(=O)COC(=O)c1ccc(-c2nc3ccccc3s2)s1	2.8µM	–	–	0.28µM	–	–
CCCc1cc(=O)oc2c(C)c(OCC(=O)Nc3ccc(CN4CCOCC4)cc3)ccc12	–	–	–	–	·	–
Cc1ccc(C(=O)O)cc1NC(=S)NCCc1ccccc1	–	–	–	–	–	–
O=C(CN1C(=O)c2cccc([N+](=O)[O-])c2C1=O)N1CCN(c2ccc(F)cc2)CC1	–	–	–	–	–	–
C=CCOc1ccc(-c2n[nH]c(=S)o2)cc1	11.2µM	–	–	–	–	–
Cc1nn(-c2ccccc2)c(Cl)c1C(=O)NC1CCCCC1	–	–	–	–	–	–
COc1ccccc1NC(=O)Cn1c(C)cc(=O)c2cccc(OC)c21	–	–	–	28.2µM	–	–
Cc1cc(C)cc(NS(=O)(=O)c2ccc(NC(=S)NC(=O)c3ccc(Br)o3)cc2)c1	3.5µM	–	–	7.9µM	–	–
O=C(Nc1nc(N2C(=O)c3ccccc3C2=O)n(-c2ccccc2)n1)c1ccccc1	–	–	–	–	–	·
COc1ccc(Cc2nnc(N/N=C/c3ccc(Br)cc3)[nH]c2=O)cc1OC	–	–	–	–	–	–
CC(=O)C1=C(C)NC(SCC(=O)c2ccc(Cl)cc2Cl)=C(C#N)C1c1ccco1 (stereo not drawn)	?	?	–	4.47µM	–	–
COC(=O)c1cccnc1-n1c(=O)c2cccnc2n(CC(=O)Nc2ccc(Br)cc2)c1=O	–	–	–	–	–	–
COCc1cc(=O)[nH]c(N2CCN(c3ccccc3OC)CC2)n1	–	–	–	–	–	–
SMILES	RORg inh	TrxR1 inh	TrxR1 substrate	VP16 counter	Coupling enz	GALK inh
Cc1cc(O)c2c(c1O)C(=O)[C@]13C(=C2O)C(=O)[C@@H]2[C@@H](O)[C@H]1[C@@H]1[C@H](O)[C@H]3C(=O)C3=C(O)c4c(O)cc(C)c(O)c4C(=O)[C@]312	·	?	–	·	·	·
CC1CCc2c(sc(NC(=S)NC(=O)c3ccccc3)c2C#N)C1 (stereo not drawn)	–	–	–	–	–	–
Cc1ccc(-c2nn(-c3ccccc3)cc2C=O)o1	?	?	–	?	–	–
CCOc1ccc(C(=O)COC(=O)c2c(-c3ccccc3)noc2C)cc1	·	–	–	·	·	·
Cc1cc(C)nc(NS(=O)(=O)c2ccc(NC(=O)CCC(=O)O)cc2)n1	·	–	–	·	·	·
O=C(/C=C/c1ccccc1)Nc1ccc(CN2CCOCC2)cc1	–	–	–	–	–	–
Nc1cc(Cl)ccc1N1CCCC1	–	–	–	–	–	–
COC(=O)[C@@H](Cc1c[nH]c2ccccc12)NC(=O)c1ccc2c(c1)OCO2	8.9µM	–	–	?	–	–
CC1(C)C(=O)C=C[C@@]2(C)C1C=C[C@@]1(C)C2CC[C@@]2(C)C(c3ccoc3)OC(=O)C3OC312 (stereo partly drawn)	7.1µM	·	·	–	–	·
Cc1ccc(NC(=S)NNC(=O)c2cn(C)nc2C)cc1	11.2µM	–	–	–	–	–
